Bioassay records as filed in PubChem BioAssay.
Rows were chosen to be rich in hits. Some 0.47% of all compounds tested hit in one or more screens of this group.
USP2a inh – qHTS Assay for Inhibitors of Ubiquitin-specific Protease USP2a | 60,000 compounds, 0.1% hits | Ubiquitin carboxyl-terminal hydrolase 2 (Homo sapiens), O75604 | Potency, µM (highest dose often 38.3 µM), for the others: at the highest dose activity change, negative = inhibition, usual class: inhibitors | USP2a enzymatic assay, qHTS inhibition; note: potency is the fitted concentration of half-maximal effect; nearly all actives have a fitted effect of over 60% in size
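Inhibition is measured in a cell-free coupled assay with 20 nM USP2 core, 20 nM Ub-PLA2 and 20 uM NBD C6-HPC, 2.5 h incubation. Activity normalized to NEM control.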
UbGFP stabilizer – Ubiquitin-GFP Assay; 67,000 tested, under 10 active; Potency, µM (doses to about 45.9 µM), for inactives: at the top dose activation (GFP accumulation), most hits filed as activators; Ubiquitin-GFP reporter cells, proteasome inhibition, GFP fluorescence; response scale: untreated = 0%, 10 µM MG-132 = 100%; active = well fitted activation curve with a large enough effect, not every such curve was filed as active; inconclusive = small, poorly fitted or top-dose-only effect, or another doubt; inactive = no such curve, though single readings can be large or run the other way; note: potency is the fitted concentration of half-maximal effect
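GFP accumulation read-out: laser plate cytometry counting ubiquitin(G76V)-GFP-expressing U2OS cells after 4 hr compound exposure at 37 °C. Titrations spanned 46 uM to 2.9 nM; 0% = basal, 100% = 10 uM MG-132; concentration-response curves fitted.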
BRCT inh green – qHTS Assay for Inhibitors of BRCT-Phosphoprotein Interaction (Green Fluorophore) | 75,000 compounds, 0.05% hits | BRCA1 BRCT-phosphopeptide binding, green fluorescence polarization | Potency, µM (highest dose often 76.9 µM), for inactives: top-dose activity change, negative = inhibition, most hits filed as inhibitors | AID 875, 2007;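 note: potency is the fitted concentration of half-maximal effect; plate controls were peptide without protein for full effect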
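Compounds were incubated for 12 min at room temperature with a complex of 100 nM fluorescein-tagged pBACH1 decapeptide and 250 nM His-tagged BRCT protein. Buffer was phosphate pH 7.3 with EDTA, DTT and Tween 20. Disruption of binding lowers the polarization signal.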
Hsp90 Hop PPI – qHTS Assay for Disrupters of an Hsp90 Co-Chaperone Interaction. Hsp90 C-terminal peptide / TPR2A (Hop) interaction, human. AlphaScreen TPR2A-His6 binding biotin-Hsp90 C-terminal peptide. Potency, µM (highest dose often 57 µM), for inactives: at the top dose activity change, negative = inhibition. 71,000 compounds, 0.44% hits. AID 595, 2007; active = well fitted curve in either direction with a large enough effect; inconclusive = small, poorly fitted or top-dose-only effect, or another doubt; note: potency is the fitted concentration of half-maximal effect; % is set by controls: 0 for no effect and ±100 for the full control effect
BRCT PPI red – qHTS Assay for Inhibitors of BRCT-Phosphoprotein Interaction (Red Fluorophore). Breast cancer type 1 susceptibility protein (Homo sapiens), P38398. BRCT-phosphopeptide binding, red fluorescence polarization. Potency, µM (highest dose often 76.9 µM), inactives show at the highest dose activity change, negative = inhibition, actives largely listed as inhibitors. 75,000 compounds, 0.03% hits; note: % is set by controls: 0 for no effect and ±100 for the full control effect
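Fluorescence polarization: 100 nM His-tagged BRCA1 BRCT with 100 nM TAMRA-labelled phospho-BACH1 decapeptide, phosphate buffer pH 7.3 with 150 mM NaCl, DTT, 0.01% Tween 20; 12 min RT. Binding inhibition seen as FP decrease.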
YjeE inh – qHTS Assay for Inhibitors of YjeE; Potency, µM; purified YjeE enzyme, qHTS inhibition assay; tRNA threonylcarbamoyladenosine biosynthesis protein TsaE (Escherichia coli (strain …; 71,000 compounds, 0.05% hits
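Purified YjeE (10 uM) with BODIPY Texas Red-labeled ADP probe (2 uM); compounds pin-transferred, 15 min at room temperature. Binding inhibition read as decreased fluorescence polarization; ADP titration as control.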
Hsp90-TPR2A inh – Confirmation Concentration-Response Assay and Counterscreen for Disrupters of an Hsp90 Co-Chaperone Interaction. shares compounds with Hsp90 Hop PPI. activity, negative = inhibition, % at 40 µM or 46 µM, hits read low. AID 632, 2007. 45 compounds, 100% hits. AlphaScreen TPR2A-His6 / biotin-Hsp90 peptide binding;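 active = compound lowering the Hsp90 and TPR2A binding signal, whether or not the linker counterscreen also flagged it as an artifact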
* hit, by the source's call; ! = not active in a repeat; [ ] = dose if it differs, or a comment. Unless noted, calls come from the whole dose curve; as a rule, active = well fitted curve in the direction sought with a large enough effect; inconclusive = small, poorly fitted or top-dose-only effect, or another doubt; inactive = no such curve, though single readings can be large; an effect the other way counts as inactive or inconclusive.

What do the screens show for `CCN(CC)C(=O)c1sc2nc(-c3ccccn3)[nH]c(=O)c2c1C`?
USP2a inh: 6%; UbGFP stabilizer: -4%; BRCT inh green: 2%; Hsp90 Hop PPI: 7.9µM*; BRCT PPI red: -1%; YjeE inh: inactive; Hsp90-TPR2A inh: -99*[alpha-screen platform artifact]

Results for Oc1ccc(Cl)cc1Cc1cc(Cl)cc(Cc2cc(Cl)ccc2O)c1O ?
UbGFP stabilizer: 1%[9.17 µM]; BRCT inh green: 0%[15.4 µM]; Hsp90 Hop PPI: -4%[11 µM]; BRCT PPI red: 1%[15.4 µM]; YjeE inh: inactive

How did CCCCNC(=O)CSc1nc2ccccc2c(=O)n1C1CCCC1 do in these assays?
USP2a inh: 2%; UbGFP stabilizer: -3%; BRCT inh green: -1%; Hsp90 Hop PPI: 1%; BRCT PPI red: -2%; YjeE inh: inactive; Hsp90-TPR2A inh: -100*[alpha-screen platform artifact]

How did Cn1cccc1C(=O)Nc1nc(-c2ccccn2)cs1 do in these assays?
USP2a inh: 28%; UbGFP stabilizer: 3%; BRCT inh green: -1%; Hsp90 Hop PPI: 6.3µM*; BRCT PPI red: -1%; YjeE inh: inactive; Hsp90-TPR2A inh: -100*[alpha-screen platform artifact]

Results for O=S(=O)(Nc1cccc2ncccc12)c1cccs1 ?
USP2a inh: 1%; UbGFP stabilizer: 4%; BRCT inh green: -2%; Hsp90 Hop PPI: 16µM*; BRCT PPI red: 1%; YjeE inh: inactive; Hsp90-TPR2A inh: -100*[alpha-screen platform artifact]

How did O=C1c2ccccc2-c2ccc(N=[N+]([O-])c3ccc4c(c3)C(=O)c3ccccc3-4)cc21 do in these assays?
UbGFP stabilizer: 10%[9.17 µM]; BRCT inh green: 0%[15.4 µM]; Hsp90 Hop PPI: -1%[11 µM]; BRCT PPI red: -1%[15.4 µM]; YjeE inh: inactive

Results for O=C(O)CN(CC(=O)O)Cc1cc2c(-c3ccccc3C(=O)O)c3cc(CN(CC(=O)O)CC(=O)O)c(=O)cc-3oc2cc1O ?
USP2a inh: 54%; BRCT inh green: 0.13µM*; BRCT PPI red: 0.63µM*

Results for O=C1C=CC2=C3c4cc(O)c(O)cc4CC3(O)COC2=C1O (stereo not drawn) ?
USP2a inh: 10µM*; BRCT inh green: -24%; BRCT PPI red: -19%

Results for Brc1ccc(-c2nn3c(-c4ccccn4)nnc3s2)o1 ?
USP2a inh: 18%; UbGFP stabilizer: 2%; BRCT inh green: 1%; Hsp90 Hop PPI: 7.9µM*; BRCT PPI red: -2%; YjeE inh: inactive; Hsp90-TPR2A inh: -99*[alpha-screen platform artifact]

What do the screens show for `COc1ccc2nc3c(cc2c1)c(NC(=O)c1cccs1)nn3CC(C)C`?
USP2a inh: 24%; UbGFP stabilizer: 2%; BRCT inh green: -1%; Hsp90 Hop PPI: 25µM*; BRCT PPI red: 0%; YjeE inh: inactive

Results for Cn1c(=O)[nH]c2nnc(-c3ccccc3)nc2c1=O ?
Hsp90-TPR2A inh: 12

How did c1ccc2c(N3CCOCC3)nc(-c3ccoc3)nc2c1 do in these assays?
USP2a inh: 122%; UbGFP stabilizer: 3%; BRCT inh green: 4%; Hsp90 Hop PPI: -5%; BRCT PPI red: 1%; YjeE inh: inactive

How did c1ccc2c(c1)CCC[C@@H]2C1=NCCN1 do in these assays?
USP2a inh: -6%[17.1 µM]; UbGFP stabilizer: -3%[20.5 µM]; BRCT inh green: 1%[34.4 µM]; Hsp90 Hop PPI: -2%[26 µM]; BRCT PPI red: 1%[34.4 µM]; YjeE inh: inactive

What do the screens show for `CC(C)(Oc1ccc(Cl)cc1)C(=O)NCCCn1ccnc1`?
USP2a inh: 8%; UbGFP stabilizer: -2%; BRCT inh green: -4%; Hsp90 Hop PPI: -2%; BRCT PPI red: -1%; YjeE inh: inactive

How did Cc1ccc(NC(=O)CCCCCC2NC(=O)NC2C)cc1 (stereo not drawn) do in these assays?
USP2a inh: 0%; UbGFP stabilizer: 9%; BRCT inh green: 2%; Hsp90 Hop PPI: 0.013µM*; BRCT PPI red: 0%; YjeE inh: inactive; Hsp90-TPR2A inh: -99*[alpha-screen platform artifact]

How did COC(=O)[C@H]1C[C@H]2CC[C@H](O)C[C@H]2N1Cc1c(F)cccc1Cl do in these assays?
BRCT inh green: 3%; BRCT PPI red: -1%

How did Cc1cc(Nc2ccc(O)cc2)ccc1N do in these assays?
BRCT inh green: -1%; Hsp90 Hop PPI: inconclusive; BRCT PPI red: -4%; YjeE inh: 100µM*

What do the screens show for `O=C(CSC1=NCCN1)c1ccccc1`?
UbGFP stabilizer: 7%[9.17 µM]; BRCT inh green: 0%[15.4 µM]; Hsp90 Hop PPI: -4%[11 µM]; BRCT PPI red: 1%[15.4 µM]; YjeE inh: inactive

How did CN(C)c1ccc(N=Nc2cccc3ccoc23)cc1 do in these assays?
UbGFP stabilizer: 1%[9.17 µM]; BRCT inh green: 1%[15.4 µM]; Hsp90 Hop PPI: 4µM*; BRCT PPI red: -2%[15.4 µM]; YjeE inh: inactive

What do the screens show for `N#CC1(O)CCCCC1`?
BRCT inh green: -2%; Hsp90 Hop PPI: -2%; BRCT PPI red: 0%; YjeE inh: inactive

How did O=C(CN1C(=O)CCC1=O)Nc1nc(-c2ccccn2)cs1 do in these assays?
UbGFP stabilizer: 16%; BRCT inh green: -1%; Hsp90 Hop PPI: 2.5µM*; BRCT PPI red: 0%; YjeE inh: inactive; Hsp90-TPR2A inh: -100*[alpha-screen platform artifact]

How did COc1cccc(Cn2c(=O)c(-c3ccccc3)nc3cnc(N(C)C)nc32)c1 do in these assays?
USP2a inh: 33%; UbGFP stabilizer: 8%; BRCT inh green: 5%; Hsp90 Hop PPI: 10µM*; BRCT PPI red: -1%; YjeE inh: inactive

How did CCCOC(=O)CN1C(=O)c2ccc(C(=O)OCCC)cc2C1=O do in these assays?
USP2a inh: 3%; UbGFP stabilizer: -4%; BRCT inh green: -2%; Hsp90 Hop PPI: 1%; BRCT PPI red: 0%; YjeE inh: inactive
